Data: paper PMC12136788
Numbering of substitutions follows the chain as printed. In all, about 24,000 sequences were measured (“enrichment r”: median about 0.99, highest 2% from about 3.7 on). This is one part of a sample in which the highest values are shown more often than they occur.

T1: UNK ZnF1-3 (human, UniProt Q9C0B0 31-174)
T1 sequence: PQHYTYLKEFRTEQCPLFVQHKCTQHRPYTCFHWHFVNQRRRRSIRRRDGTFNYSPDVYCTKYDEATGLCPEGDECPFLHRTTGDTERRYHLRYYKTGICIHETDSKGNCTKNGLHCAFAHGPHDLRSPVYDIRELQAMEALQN

B1: 129217275_129261777_1030_CDS_ENSMUSG00000036155_ENSMUST00000038361|mouse|control|control (ssRNA)
RNA: GGGAGUUCUACAGUCCGACGAUCGUAGCCAUCCAUAGGAGGCAAUACACAUUUUUCCUGAACUCCAUUAAUGAUAUCUGCCACAUUAAUUUUCUCAAGCGACACCAAGCUGGGGACAGCCGUGGUGGAGUUGGUGGAGUUCGCCAACAGAGGAUUGAGCAUCA
B2: 107042093_107043494_1117_CDS_ENSMUSG00000031878_ENSMUST00000034349|mouse|control|control (ssRNA)
RNA: GGGAGUUCUACAGUCCGACGAUCAACAGACUGAAGCAAUUUGGCAACGUGAUUGCCUACAGCAGCAGCAUCUUUCUUUGCUUUCUCUCGGUAAACAUUCUGCAGUUUUAUGUAUUUGUUUGAAUCUGCAAUCAUAUCAGGAAUCAACAGAGGAUUGAGCAUCA
B3: chr7:141441981:141441982:+_ENSG00000106028_ENST00000265304|hu_mus|hu_hu_hu_mus_False|58_58 (ssRNA)
RNA: GGGAGUUCUACAGUCCGACGAUCCUCAUGUCUUACAAACUGACGAAAUACCUGUAACACAGGUCUUCGAAACAUGGCUUCUAUUUUUCUUACAACCUAAUCUUUAGGCUUUUCCUAAAGGAAAGAAAGAAAAGAGAAAAAUGACAACAGAGGAUUGAGCAUCA
B4: chrX:16871948:16871949:-_ENSG00000102054_ENST00000404022|hu_mus|FALSE|FALSE (ssRNA)
RNA: GGGAGUUCUACAGUCCGACGAUCAGUAAAGAUUGCUUUAGCAUCCACAAUUUUGCCUUCCUUUGGUCCUGCAUUUAUAUCCCACAGGCAGACAGUAUGGUCAUCAGAUGCACUCAGGAGAUGCCCACUCAGAUUAGAAUUCCACAACAGAGGAUUGAGCAUCA
B5: chr22:35691198:35691199:+_ENSG00000100281_ENST00000216106|hu_mus|FALSE|FALSE (ssRNA)
RNA: GGGAGUUCUACAGUCCGACGAUCACAGUCCUGUGAGAAGCUUAGCUGUGACAGCAGUCGGGCUAUGGGAAGGAGUUCCCUAGGAUGCCAGCUGGCUACAUGGUCCCCAAAGGUUUACUGUGAUGCUGCCUCGUUCCAUCCAGGCAACAGAGGAUUGAGCAUCA
B6: chr9:14812383:14812384:-_ENSMUSG00000031934_ENSMUST00000164273|mus_mus|mus_mus_mus_hu_True|38_48 (ssRNA)
RNA: GGGAGUUCUACAGUCCGACGAUCAUAGCCCAGGUAGAUACACGCUAACAGUAUAAUGAUGAGUGUCAGCAGGCGGCAGCUAAUGUAUUUCAUGAUUAAAUGACUAGAAUUUUUCUUUGUCUUCAAGUACUGCUCCACAAUUGGCAACAGAGGAUUGAGCAUCA
B7: chr9:14812383:14812384:-_ENSMUSG00000031934_ENSMUST00000164273|mus_mus|mus_mus_mus_hu_True|28_48 (ssRNA)
RNA: B6 RNA with G101U, C103U, A108G, U111C, C114U
B8: chr9:14812383:14812384:-_ENSMUSG00000031934_ENSMUST00000164273|mus_mus|mus_mus_mus_hu_True|48_48 (ssRNA)
RNA: B6 RNA with G101U, C103U
B9: chrX:98862621:98862622:+_ENSMUSG00000034160_ENSMUST00000044475|mus_hu|mus_mus_mus_hu_False|78_78 (ssRNA)
RNA: GGGAGUUCUACAGUCCGACGAUCCUGCAUCUCCUUUAGAGUGUUUCCCAUAUUAGAAUAAGCAUCAGCAAAGGUAGGACUGAUUCGAAUAGCCUCCUUAUAAUGCAUCAGAGCUUCCUGCAGUUUUCCCUGCUGCUGCAGUACCAACAGAGGAUUGAGCAUCA
B10: chr1:6284582:6284583:-_ENSG00000116237_ENST00000343813|hu_hu|FALSE|FALSE (ssRNA)
RNA: GGGAGUUCUACAGUCCGACGAUCAGCUAGGAAUACCCCUUUGAAUGUGUACUGCUACUUAUAAAAAAUAGGUAUGUAGCUAUGAUUAAAUAGAUGAAGGGCCAAAGCAUCCUAUGAGGAAGUAUUUUUAAAAUUGUAUAGAUGCAACAGAGGAUUGAGCAUCA
B11: chr9:14812383:14812384:-_ENSMUSG00000031934_ENSMUST00000164273|mus_mus|mus_mus_mus_hu_True|68_98 (ssRNA)
RNA: B6 RNA with C42U, U45C, G68C, G72C, U87C, C90G, G101U, C103U
B12: chr12:1897663:1897664:+_ENSG00000006831_ENST00000357103|hu_mus|FALSE|FALSE (ssRNA)
RNA: GGGAGUUCUACAGUCCGACGAUCGCUUUGUGAUUUCAGCAACUUAUAGAGGGGAGAGAGGAAAUACUGAAAAAGGCCACUAUUUAAUGAUGAGAGAGUGAAGGUGUACAGGUUCCUAACCAGCCUAGGGCCAAAAAAGGAGACCAACAGAGGAUUGAGCAUCA
B13: chr1:6284582:6284583:-_ENSG00000116237_ENST00000343813|hu_hu|motif|central (ssRNA)
RNA: B10 RNA with U80G, A81G
B14: chr12:1897663:1897664:+_ENSG00000006831_ENST00000357103|hu_mus|motif|central (ssRNA)
RNA: B12 RNA with U80G, A81G

target: T1, UNK ZnF1-3; assay: nsRBNS (natural sequence RNA bind-n-seq); RBNS binding buffer (assumed for nsRBNS): 25 mM Tris pH 7.5, 150 mM KCl, 3 mM MgCl2, 0.01% Triton X-100, 500 ug/ml BSA, 20 U/ml SUPERase-In, 4 C; UNK is unkempt and MSI1 is Musashi-1; names of the RNAs are library labels; protein concentration not given here; high values mean tight binding

Compared with B1, B2 is lower in binding signal: 1.11 enrichment R for the first, 1.02 enrichment R for the second.

Compared with B3, B4 is higher in binding signal: 0.678 enrichment R for the first, 1.03 enrichment R for the second.

Compared with B5, B6 is higher in binding signal: 1.01 enrichment R for the first, 1.52 enrichment R for the second.

Going from B7 to B8, the binding signal rises from 3.67 enrichment R to 3.85 enrichment R.

First: B9
Second: B10
The binding signal of the first is lower: 1.09 enrichment R for the first, 6.19 enrichment R for the second.

First: B11
Second: B12
The binding signal of the first is lower: 1.27 enrichment R for the first, 3.52 enrichment R for the second.

First: B13
Second: B14
The binding signal of the first is higher: 6.98 enrichment R for the first, 3.48 enrichment R for the second.
